Sampled rows, rich in hits. Any-hit rate of the full collection: about 3.9%.
CF NFkB block – inhibitors of cystic fibrosis induced NF-kB; AID 588850; inhibition, % at 5 µM; KKLEB NF-kB-GFP reporter, PAF-induced, GFP fluorescence overnight; 0.86% of 360,000 active;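 active = at least 50% inhibition at 5 µM, scaled per plate between neutral and stimulator controls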;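 also: PAF is a Pseudomonas aeruginosa culture filtrate used as stimulus; plate controls were PAF-stimulated DMSO wells for no effect and unstimulated DMSO wells for full effect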
HIF-2a inh – blocks HIF-2a reporter activity; 0.72% of 360,000 active; inhibition, % at 18.8 µM; 786-0 RCC cells HIF-2a reporter, luciferase luminescence, overnight;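 active = inhibition of the luminescence signal of 40% or more relative to plate controls, in a single-dose primary screen at 18.75 µM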
TROY signal inh – TROY signaling inhibition | Q293 LMP1-TROYcd NF-kB luciferase reporter, 4 h | inhibition, % at 10 µM | 0.98% of 360,000 active;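 active = compounds whose plate-normalised and pattern-corrected inhibition of the luciferase reporter signal at the single screening dose is 50% or more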
TWEAK Fn14 block – inhibitors of TWEAK-Fn14 interaction signaling; inhibition, % at 10 µM; 2% of 360,000 active; TWEAK-stimulated Fn14 reporter cells, luciferase luminescence, 8 h; in the data active = inhibition above about 50%
KKLEB cytotox – CF airway cell cytotoxicity counter-screen; KKLEB CF airway cells viability, ATPlite luminescence, overnight; hits give low values; cells stimulated with P. aeruginosa culture filtrate; activity change (cytotoxicity), % at 5 µM; 0.36% of 360,000 active; AID 602141;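 active = corrected activity change at or below -50% at 5 µM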
Peg3 prom inh – inhibitors of Peg3 promoter. HeLa PEG-Prom luciferase reporter, luminescence, overnight. inhibition, % at 20 µM. 1.7% of 360,000 active;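 active = inhibition of at least 50% at 20 µM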
Starred values were filed as active, the others as inactive; . = no result shown.

SMILES	CF NFkB block	HIF-2a inh	TROY signal inh	TWEAK Fn14 block	KKLEB cytotox	Peg3 prom inh
CCCOc1cccc(-c2cc(C(=O)N/N=C/c3ccccn3)c3ccccc3n2)c1	-6	-35	41	94*	-20	5
c1ccc(Oc2ncnc3oc(-c4ccccc4)cc23)cc1	-4	-31	3	96*	-3	-33
CN(CC(=O)NCCN1CCOCC1)S(=O)(=O)c1ccc(Cl)cc1	-8	9	10	0	21	10
COc1cc(NC(=O)Nc2nc(C(N)Cc3ccc(C(F)(F)F)cc3)cs2)cc(OC)c1OC (centres undefined)	-1	2	14	5	2	92*
COc1cccc(CNC(=O)C2=Cc3cccc(OC)c3OC2)c1	18	1	4	-21	-1	58*
Cc1cc(C(=O)N/N=C2\CC(=O)CC(C)(C)C2)c(C)n1-c1ccc(F)cc1	-9	15	-15	-2	-10	0
COc1cc(OC)c(C(=O)/C=C/c2ccccc2)c(O)c1O	17	13	19	64*	8	3
C=C(C)CN(CC)C(=O)Cn1cnc2c(oc3ccccc32)c1=O	2	-14	54*	-11	10	-10
S=C(Nc1ccccc1)Nc1ccccn1	-22	-120	-23	-19	1	-66
ClCc1nnc(-c2cc3c(s2)CCCC3)o1	-4	-16	24	32	-14	108*
CC(=O)N(C1=C(N2CCOCC2)C(=O)c2ccccc2C1=O)c1ccc(C(=O)O)cc1	-4	64*	14	18	0	12
O=C1CCCCCCCN1Cc1ccccc1	0	16	0	17	-7	4
Fc1ccc(-c2cnn3c(-c4ccncc4)ccnc23)cc1	12	-154	-8	61*	-15	-125
Cc1cc(C(=O)COC(=O)c2nccnc2N)c(C)n1C	13	-51	4	2	0	-112
CCN(CC)c1ccc(NC(=O)CCc2nnc3ccc(N4CCCC4)nn23)c(C)c1	-20	2	1	-5	-10	-2
O=C1c2ccccc2C(=O)C1c1nccc2ccccc12	-144	3	55*	97*	-65*	88*
Cc1nc2ccc(NC(=O)c3ccc(S(=O)(=O)N(C)c4ccccc4)cc3)cc2s1	2	23	56*	58*	19	67*
COc1ccccc1-c1csc(NC(=O)c2ccc(N3C(=O)CCC3=O)cc2)n1	-9	1	36	51*	14	-1
Cc1cc(C)c(NC(=O)C2CC(=O)N(c3ccc4c(c3)OCCO4)C2)c(C)c1 (centres undefined)	19	20	13	42	0	-2
Oc1ccccc1N1CCN(c2ncnc3scc(-c4ccccc4)c23)CC1	36	24	41	56*	1	59*
CCCCN1C=CC(=C2C(=O)c3ccccc3C2=O)C=C1	4	89*	85*	99*	-72*	110*
COc1ccc(CC(N)c2csc(NC(=O)c3cc(C(C)(C)C)oc3C)n2)cc1 (centres undefined)	12	-62	-26	-32	-18	99*
Cc1cn([C@H]2C=C[C@@H](CO)O2)c(=O)[nH]c1=O	31	15	0	-6	3	2
CC1(c2nnc(-c3ccc(Cl)cc3)o2)CC(c2cccc(Cl)c2)=NO1 (centres undefined)	-14	-10	2	-10	-13	-5
C/C(=N/Nc1ccc(C(=O)c2c(C)cc3ccccn23)cc1[N+](=O)[O-])c1ccc(O)cc1	34	-4	14	53*	-26	33
SMILES	CF NFkB block	HIF-2a inh	TROY signal inh	TWEAK Fn14 block	KKLEB cytotox	Peg3 prom inh
CCc1nnc(NC(=O)C2CCCN(S(=O)(=O)c3ccc(OC)cc3)C2)s1 (centres undefined)	-3	16	5	1	-2	12
Cc1ccc(/C=C2\SC(=S)N(CCCC(=O)Nc3ccccc3C(=O)O)C2=O)cc1	0	87*	83*	84*	13	47
C[n+]1cccc(CNC(=O)/C=N/O)c1	3	5	.	4	12	9
COCCNC(=O)/C(C#N)=C/c1ccc(O)cc1	-4	-10	-19	-28	-7	-14
Cc1ccc(C2C(/C=C3/SC(=S)NC3=O)=C(c3cccs3)Oc3ccccc32)cc1 (centres undefined)	64*	-45	20	5	-38	46
CCOc1ncccc1C(=O)OC(C)C(=O)Nc1ccc(Cl)cn1 (centres undefined)	36	10	6	-3	-15	4
COCCNC(=O)c1cnn2c(C(F)(F)F)cc(-c3ccc4c(c3)OCO4)nc12	-4	6	15	-35	-5	11
NCCNc1ccc([N+](=O)[O-])c(NC2CC2)c1	7	11	9	-19	-7	-7
COc1ccc(NC(=O)COC(=O)c2c3c(nc4ccccc24)CCCC3)cc1Cl	-28	-70	53*	65*	6	26
Cc1ccc2nc(-c3ccc(SCC(=O)N4CCc5ccccc54)nc3)[nH]c2c1	4	-223	-60	53*	-27	-280
CC1CCc2nc(N)c(C#N)c(-c3cccnc3)c2C1 (centres undefined)	69*	13	54*	83*	-5	31
Cc1ccc(/C=N/NC(=O)c2cc3c(ccc4ccccc43)o2)o1	-41	-76	73*	-14	11	-57
O=c1cc(Nc2ccc3c(c2)OCCO3)[nH]c(=O)n1-c1ccc(Cl)cc1	4	4	64*	72*	-12	-2
Cc1ccc(CSc2nnc(SCC(=O)N/N=C/c3ccc(C(=O)O)cc3)s2)cc1	6	-59	15	69*	6	-16
O=C(O)C(=O)/C(=C\c1ccc(Cl)cc1)c1ccc2ccccc2n1	-13	-199	53*	34	-11	-298
Cc1cc(C)cc(NC(=O)C2CCN(S(=O)(=O)c3ccc4c(c3)NC(=O)C(C)S4)CC2)c1 (centres undefined)	16	10	26	-2	0	42
Cc1ccc(CSCC(=O)N/N=C/c2sccc2C)cc1	6	-15	-73	-33	-3	-31
O=C(Nc1nnc(-c2ccc(Cl)cc2)o1)C1CCCCC1	-14	-36	-18	-4	-11	-60
Cc1ccc(SC(=O)COc2ccccc2C)cc1	5	10	0	6	-2	2
Cc1cccc(C)c1NC(=O)C(NC=O)c1ccc(N(C)C)cc1 (centres undefined)	3	2	-31	-11	2	0
NC(=O)c1nsc(C(=O)N(Cc2cccnc2)C(C(=O)NC2CCCCC2)c2ccc(F)cc2)c1N (centres undefined)	5	-3	-5	-15	2	-4

Screening data as filed in PubChem.
